# Data reported in PubChem BioAssay (NCI).
# About 83,000 compounds went through this panel and 20% of them were active in at least one assay; those are over-represented in the sample as a whole.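 Activity criterion: percent growth below 10, measured after cells in 96-well plates were exposed to a single compound concentration for 48 hours.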 Unmarked numbers belong to inactive results. Calls of active or inactive are those of the source.
# What was measured:
# Assay in all cases: NCI-60 one-dose screen, 48 h (100 = growth as untreated, 0 = no growth, -100 = all killed)
# DU-145 prostate = conditions: 10 µM unless noted
# K-562 leukemia = conditions: 10 µM unless noted
# MALME-3M melanoma = conditions: 10 µM unless noted
# MDA-MB-231 breast = conditions: 10 µM unless noted
# RXF 393 renal = conditions: 10 µM unless noted
# SF-268 CNS = conditions: 10 µM unless noted
# SF-295 CNS = conditions: 10 µM unless noted
# SF-539 CNS = conditions: 10 µM unless noted
# UACC-257 melanoma = conditions: 10 µM unless noted
# M14 melanoma = conditions: 10 µM unless noted
# HCT-15 colon = conditions: 10 µM unless noted
# HT29 colon = conditions: 10 µM unless noted
# SNB-75 CNS = conditions: 10 µM unless noted
# SNB-19 CNS = conditions: 10 µM unless noted
# U251 CNS = conditions: 10 µM unless noted
# PC-3 prostate = conditions: 10 µM unless noted
# SK-MEL-5 melanoma = conditions: 10 µM unless noted
# UACC-62 melanoma = conditions: 10 µM unless noted
# LOX IMVI melanoma = conditions: 10 µM
# SK-MEL-28 melanoma = conditions: 10 µM unless noted
SMILES,growth (DU-145 prostate),growth (K-562 leukemia),growth (MALME-3M melanoma),growth (MDA-MB-231 breast),growth (RXF 393 renal),growth (SF-268 CNS),growth (SF-295 CNS),growth (SF-539 CNS),growth (UACC-257 melanoma),growth (M14 melanoma),growth (HCT-15 colon),growth (HT29 colon),growth (SNB-75 CNS),growth (SNB-19 CNS),growth (U251 CNS),growth (PC-3 prostate),growth (SK-MEL-5 melanoma),growth (UACC-62 melanoma),growth (LOX IMVI melanoma),growth (SK-MEL-28 melanoma)
Brc1ccc(-c2n(Cc3ccc4ccccc4c3)c(-c3ccccc3)c(-c3ccccc3)[n+]2Cc2ccc3ccccc3c2)cc1,-100% (active),4.96% (active),-91% (active),-89.5% (active),-69.6% (active),-72.1% (active),-86.3% (active),-100% (active),-89.6% (active),-90.8% (active),-85.4% (active),-98.9% (active),-97.9% (active),-93.4% (active),-97.8% (active),-29.3% (active),-98.6% (active),-88.8% (active),-92.6% (active),-96.3% (active)
N=C1N=C(SCc2nc3ccccc3[nH]2)NC(=O)/C1=C/c1ccc(Cl)cc1,110%,110%,96.4%,92.8%,113%,112%,103%,102%,106%,108%,103%,108%,106%,105%,105%,107%,98.3%,90.3%,91.3%,110%
COc1ccc(NC(=O)[C@@H](N)Cc2ccccc2)cc1C(=O)Nc1cccc(C2CC(=O)c3c(cc(OC)c(OC)c3OC)O2)c1 (stereo not given in full),58.1%,17.5%,66%,63%,73.7%,60.5%,127%,82.4%,95.5%,65%,37.7%,73.4%,108%,79%,60.2%,38.8%,46.5%,49.7%,25.1%,73.2%
CCOC(=O)C1=C(N)N(c2ccccc2)C2=C(C(=O)CC(C)(C)C2)C1c1ccc([N+](=O)[O-])cc1 (stereo not given),106%,83.7%,120%,97.4%,101%,106%,96.2%,94.3%,112%,99.5%,86.4%,99.4%,104%,94%,101%,68%,96.5%,66.6%,85.5%,105%
COc1ccc2c(c1)c(-c1cc(N)n3nc(-c4cn(C)c5ccccc45)cc3n1)cn2C,-58% (active),2.2% (active),-76.5% (active),-53.8% (active),-82.2% (active),-56.5% (active),-73.3% (active),-87.6% (active),-67.8% (active),-83% (active),-80.1% (active),-64.6% (active),-66.3% (active),4.07% (active),-80% (active),-20.5% (active),-58.3% (active),-58.4% (active),-87.1% (active),-92.2% (active)
O=C(O)Cn1c(O)c(/C=C2/C=c3cc4c(cc3=NC2=O)OCCO4)sc1=S,118%,106%,100%,103%,117%,118%,94.6%,107%,108%,111%,98.5%,119%,101%,97.9%,109%,106%,107%,94.8%,93.6%,116%
Cn1cc(-c2nc(N)nnc2-c2c[nH]c3ccc(F)cc23)c2cc(Br)cnc21,10.1%,5.23% (active),21.6%,5.57% (active),-4.53% (active),4.51% (active),9.21% (active),-11.5% (active),29.8%,-9.79% (active),3.56% (active),-50.6% (active),-15.8% (active),22.9%,1.09% (active),8.22% (active),-81.5% (active),13.3%,13.9%,24%
Cc1occc1C(=O)NN1C(=O)/C(=C/C=C/c2ccc([N+](=O)[O-])o2)SC1=S,-57.7% (active),11.2%,-78.6% (active),-89% (active),-88.1% (active),-64.3% (active),47%,-99.4% (active),-44.5% (active),-65.1% (active),-75.5% (active),-57.2% (active),-13.4% (active),12.6%,-92.7% (active),0.198% (active),-96.7% (active),-91.9% (active),-95.9% (active),-73.2% (active)
Cn1cc(-c2cc(N)n3nc(-c4cn(C)c5ccc(Cl)cc45)cc3n2)c2ccccc21,111%,108%,104%,107%,115%,107%,97.2%,105%,102%,102%,100%,105%,89%,108%,103%,110%,98.5%,98.2%,110%,97.4%
Cc1ccc(-c2nc(C#N)c(S(=O)(=O)N3CCN(S(=O)(=O)c4ccc(Cl)cc4)CC3)o2)cc1,97.4%,56.9%,79.1%,90.9%,56.6%,75.8%,110%,70.5%,89.5%,91.5%,103%,117%,86.3%,68.9%,62.1%,101%,94.4%,83.5%,0.237% (active),98.7%
CC1CN(c2oc(-c3ccc([N+](=O)[O-])cc3)nc2C#N)CC(C)O1 (stereo not given),117%,105%,95.7%,95.9%,108%,107%,95.5%,93.9%,102%,103%,97.1%,112%,98.8%,92.2%,104%,96.7%,104%,84%,95.6%,105%
O=C(c1ccccc1)c1ccc2nc(-c3cccc(Cl)c3)[nH]c2c1,115%,98.1%,111%,102%,115%,106%,116%,94.9%,100%,108%,108%,110%,99.2%,103%,96.5%,99.6%,99.5%,98%,95.4%,104%
Cn1cc(-c2cc(N)n3nc(-c4cn(C)c5ccccc45)cc3n2)c2cc(Cl)ccc21,22%,1.57% (active),-77% (active),-45.4% (active),-73.7% (active),-46.4% (active),-53.8% (active),-69.3% (active),-59.9% (active),-78.3% (active),-78.3% (active),-67.2% (active),-44% (active),-0.728% (active),-74.5% (active),-38.1% (active),-67% (active),-56.2% (active),-86.5% (active),-86.7% (active)
CC1[C@H]2[C@H](C[C@H]3[C@@H]4CC=C5c6sc(Nc7ccccc7F)nc6CC[C@]5(C)[C@H]4CC[C@@]32C)O[C@]12CC[C@@H](C)CO2 (stereo not given in full),-48.6% (active),1.23% (active),-73.9% (active),-57.5% (active),-88.7% (active),-53.5% (active),-75.5% (active),-87.9% (active),-85.1% (active),-87.8% (active),-80% (active),-79.3% (active),-55.6% (active),-37.5% (active),-88.2% (active),-47.2% (active),-58.1% (active),-70.8% (active),-90.4% (active),-97.1% (active)
COc1cc2c(c(OC)c1OC)C(=O)CC(c1cccc(NC(=O)c3cc(NC(=O)[C@H](C)N)ccc3Cl)c1)O2 (stereo not given in full),36%,9.72% (active),45.5%,52.5%,32.1%,50.5%,110%,44.3%,62.9%,44.3%,24.5%,59.5%,76.1%,67.1%,20.9%,22%,24.9%,34%,15.7%,63%
